Common to all, as to assay: PBM; 200 nM protein, PBS
Settings in all cases: dsDNA, one strand shown

Experiment [1] deals with HESX1 (Homo sapiens, UniProt Q9UBX0 95-180, R165K).
Experiment [2] deals with HESX1 (Homo sapiens, UniProt Q9UBX0 95-180).
The target of experiment [3] is HESX1 (Homo sapiens, UniProt Q9UBX0 95-180, R109Q).
Experiment [4] has as its target HESX1 (Homo sapiens, UniProt Q9UBX0 95-180, P111T).
In experiment [5] the target is HESX1 (Homo sapiens, UniProt Q9UBX0 95-180, F115L).
Sequence of HESX1 (Homo sapiens, UniProt Q9UBX0 95-180, F115L) (Q9UBX0 95-180 F115L): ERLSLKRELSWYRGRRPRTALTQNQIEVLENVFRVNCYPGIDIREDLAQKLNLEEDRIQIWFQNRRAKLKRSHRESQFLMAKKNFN
For experiment [6], the target named is PRRX1 (Homo sapiens, UniProt P54821 80-166, F113S).
Sequence of PRRX1 (Homo sapiens, UniProt P54821 80-166, F113S) (P54821 80-166 F113S): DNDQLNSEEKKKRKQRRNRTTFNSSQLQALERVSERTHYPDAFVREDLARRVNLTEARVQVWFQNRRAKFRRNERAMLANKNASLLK
The target in experiment [7] is MSX2 (Homo sapiens, UniProt P35548 130-214, R199I).
Sequence of MSX2 (Homo sapiens, UniProt P35548 130-214, R199I) (P35548 130-214 R199I): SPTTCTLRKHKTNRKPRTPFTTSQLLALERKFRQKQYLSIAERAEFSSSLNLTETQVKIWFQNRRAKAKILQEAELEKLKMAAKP
Experiment [8] concerns the target PROP1 (Homo sapiens, UniProt O75360 56-141, R99H).
A further experiment concerns the target ALX3 (Homo sapiens, UniProt O95076 139-225, L168Q).
Experiment [9] concerns the target MSX2 (Homo sapiens, UniProt P35548 130-214, F161Y).
The target of experiment [10] is PRRX1 (Homo sapiens, UniProt P54821 80-166).
Sequence of PRRX1 (Homo sapiens, UniProt P54821 80-166) (P54821 80-166): as the sequence (P54821 80-166 F113S) above, with S34F counted along it
Experiment [11] addresses PROP1 (Homo sapiens, UniProt O75360 56-141).
Experiment [12] has as its target PROP1 (Homo sapiens, UniProt O75360 56-141, F88S).
In experiment [13] the target is ALX1 (Homo sapiens, UniProt Q15699 118-204, L144V).
Sequence of ALX1 (Homo sapiens, UniProt Q15699 118-204, L144V) (Q15699 118-204 L144V): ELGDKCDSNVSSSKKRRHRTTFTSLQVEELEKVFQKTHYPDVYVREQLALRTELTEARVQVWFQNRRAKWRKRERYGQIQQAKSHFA
Experiment [14] has as its target ALX1 (Homo sapiens, UniProt Q15699 118-204, L144R).
Experiment [15] deals with ALX1 (Homo sapiens, UniProt Q15699 118-204).
Sequence of ALX1 (Homo sapiens, UniProt Q15699 118-204) (Q15699 118-204): as the sequence (Q15699 118-204 L144V) above, with V27L counted along it

Sequence of HESX1 (Homo sapiens, UniProt Q9UBX0 95-180, R165K) (Q9UBX0 95-180 R165K): as the sequence (Q9UBX0 95-180 F115L) above, with L21F, R71K counted along it
Sequence of HESX1 (Homo sapiens, UniProt Q9UBX0 95-180) (Q9UBX0 95-180): as the sequence (Q9UBX0 95-180 F115L) above, with L21F counted along it
Sequence of HESX1 (Homo sapiens, UniProt Q9UBX0 95-180, R109Q) (Q9UBX0 95-180 R109Q): as the sequence (Q9UBX0 95-180 F115L) above, with R15Q, L21F counted along it
Sequence of HESX1 (Homo sapiens, UniProt Q9UBX0 95-180, P111T) (Q9UBX0 95-180 P111T): as the sequence (Q9UBX0 95-180 F115L) above, with P17T, L21F counted along it
Sequence of ALX3 (O95076 139-225 L168Q): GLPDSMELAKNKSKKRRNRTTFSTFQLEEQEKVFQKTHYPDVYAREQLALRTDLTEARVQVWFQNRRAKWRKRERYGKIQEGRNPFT
Sequence of PROP1 (Homo sapiens, UniProt O75360 56-141, R99H) (O75360 56-141 R99H): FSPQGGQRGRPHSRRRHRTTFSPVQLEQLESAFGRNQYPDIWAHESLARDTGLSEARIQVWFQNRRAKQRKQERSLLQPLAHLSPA
Sequence of PROP1 (Homo sapiens, UniProt O75360 56-141, F88S) (O75360 56-141 F88S): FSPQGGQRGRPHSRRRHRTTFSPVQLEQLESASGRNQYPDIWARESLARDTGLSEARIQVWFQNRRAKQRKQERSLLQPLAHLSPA
Sequence of PROP1 (Homo sapiens, UniProt O75360 56-141) (O75360 56-141): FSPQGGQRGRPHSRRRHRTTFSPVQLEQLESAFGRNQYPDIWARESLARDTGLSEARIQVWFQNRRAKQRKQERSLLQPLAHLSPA
Sequence of MSX2 (Homo sapiens, UniProt P35548 130-214, F161Y) (P35548 130-214 F161Y): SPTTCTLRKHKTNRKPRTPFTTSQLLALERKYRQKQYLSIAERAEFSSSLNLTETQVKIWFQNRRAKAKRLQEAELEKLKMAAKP
Sequence of ALX1 (Homo sapiens, UniProt Q15699 118-204, L144R) (Q15699 118-204 L144R): as the sequence (Q15699 118-204 L144V) above, with V27R counted along it

In the case of GAGCTGGC, the binding signal with HESX1 [1] was 6.31 upbm affinity estimate (log intensity, higher = more binding, comparable within an allelic series); in the experiment with HESX1 [2] it was 6.3 upbm affinity estimate (log intensity, higher = more binding, comparable within an allelic series); with HESX1 [3], 6.49 upbm affinity estimate (log intensity, higher = more binding, comparable within an allelic series); in the experiment with HESX1 [4] it was 6.25 upbm affinity estimate (log intensity, higher = more binding, comparable within an allelic series); in the experiment with HESX1 [5], 6.47 upbm affinity estimate (log intensity, higher = more binding, comparable within an allelic series).

On to CGACGCGA, for which the binding signal in the experiment with HESX1 [1] was 6.36 upbm affinity estimate (log intensity, higher = more binding, comparable within an allelic series); in the experiment with HESX1 [2], 6.45 upbm affinity estimate (log intensity, higher = more binding, comparable within an allelic series); with HESX1 [3] it was 6.44 upbm affinity estimate (log intensity, higher = more binding, comparable within an allelic series); in the experiment with HESX1 [4], 6.38 upbm affinity estimate (log intensity, higher = more binding, comparable within an allelic series); with HESX1 [5], 6.54 upbm affinity estimate (log intensity, higher = more binding, comparable within an allelic series).

On to AGGCCCGC, for which the binding signal in the experiment with HESX1 [1] was 6.43 upbm affinity estimate (log intensity, higher = more binding, comparable within an allelic series); with HESX1 [2] it was 6.37 upbm affinity estimate (log intensity, higher = more binding, comparable within an allelic series); in the experiment with HESX1 [3] it was 6.38 upbm affinity estimate (log intensity, higher = more binding, comparable within an allelic series); with HESX1 [4] it was 6.39 upbm affinity estimate (log intensity, higher = more binding, comparable within an allelic series); in the experiment with HESX1 [5] it was 6.43 upbm affinity estimate (log intensity, higher = more binding, comparable within an allelic series).

Turning to ACAATTAT, the binding signal in the experiment with HESX1 [1] is 11.8 upbm affinity estimate (log intensity, higher = more binding, comparable within an allelic series); in the experiment with PRRX1 [6] it was 11.2 upbm affinity estimate (log intensity, higher = more binding, comparable within an allelic series); with HESX1 [2] it was 12.1 upbm affinity estimate (log intensity, higher = more binding, comparable within an allelic series); with MSX2 [7], 12.6 upbm affinity estimate (log intensity, higher = more binding, comparable within an allelic series); in the experiment with HESX1 [3] it was 8.44 upbm affinity estimate (log intensity, higher = more binding, comparable within an allelic series); with PROP1 [8] it was 10.8 upbm affinity estimate (log intensity, higher = more binding, comparable within an allelic series). Also, the binding signal in the experiment with ALX3 is 10.2 upbm affinity estimate (log intensity, higher = more binding, comparable within an allelic series); in the experiment with HESX1 [4] it was 10.3 upbm affinity estimate (log intensity, higher = more binding, comparable within an allelic series); with MSX2 [9], 13.4 upbm affinity estimate (log intensity, higher = more binding, comparable within an allelic series); with HESX1 [5], 7.61 upbm affinity estimate (log intensity, higher = more binding, comparable within an allelic series); in the experiment with PRRX1 [10] it was 13.2 upbm affinity estimate (log intensity, higher = more binding, comparable within an allelic series).

For the sequence CGCACGCC, the binding signal was 6.51 upbm affinity estimate (log intensity, higher = more binding, comparable within an allelic series) with HESX1 [1]; 6.47 upbm affinity estimate (log intensity, higher = more binding, comparable within an allelic series) with HESX1 [2]; 6.43 upbm affinity estimate (log intensity, higher = more binding, comparable within an allelic series) with PROP1 [11]; 6.54 upbm affinity estimate (log intensity, higher = more binding, comparable within an allelic series) in the experiment with HESX1 [3]; 6.77 upbm affinity estimate (log intensity, higher = more binding, comparable within an allelic series) with PROP1 [8]; 6.43 upbm affinity estimate (log intensity, higher = more binding, comparable within an allelic series) in the experiment with HESX1 [4]. The binding signal with PROP1 [12] is 6.63 upbm affinity estimate (log intensity, higher = more binding, comparable within an allelic series); with HESX1 [5] it was 6.48 upbm affinity estimate (log intensity, higher = more binding, comparable within an allelic series).

CCAGGACC: the binding signal with HESX1 [1] was 6.54 upbm affinity estimate (log intensity, higher = more binding, comparable within an allelic series); in the experiment with HESX1 [2], 6.39 upbm affinity estimate (log intensity, higher = more binding, comparable within an allelic series); with HESX1 [3], 6.57 upbm affinity estimate (log intensity, higher = more binding, comparable within an allelic series); with HESX1 [4] it was 6.52 upbm affinity estimate (log intensity, higher = more binding, comparable within an allelic series); in the experiment with HESX1 [5], 6.51 upbm affinity estimate (log intensity, higher = more binding, comparable within an allelic series).

Turning to CCGCCCCC, the binding signal with HESX1 [1] was 6.46 upbm affinity estimate (log intensity, higher = more binding, comparable within an allelic series); in the experiment with PRRX1 [6] it was 9.06 upbm affinity estimate (log intensity, higher = more binding, comparable within an allelic series); with HESX1 [2], 6.33 upbm affinity estimate (log intensity, higher = more binding, comparable within an allelic series); with HESX1 [3], 6.51 upbm affinity estimate (log intensity, higher = more binding, comparable within an allelic series); with HESX1 [4], 6.43 upbm affinity estimate (log intensity, higher = more binding, comparable within an allelic series); in the experiment with HESX1 [5], 6.41 upbm affinity estimate (log intensity, higher = more binding, comparable within an allelic series). Moreover, the binding signal in the experiment with PRRX1 [10] is 8.75 upbm affinity estimate (log intensity, higher = more binding, comparable within an allelic series).

GCCGGTCC: the binding signal is 6.49 upbm affinity estimate (log intensity, higher = more binding, comparable within an allelic series) with HESX1 [1]; 6.35 upbm affinity estimate (log intensity, higher = more binding, comparable within an allelic series) with HESX1 [2]; 6.44 upbm affinity estimate (log intensity, higher = more binding, comparable within an allelic series) in the experiment with HESX1 [3]; 6.43 upbm affinity estimate (log intensity, higher = more binding, comparable within an allelic series) with HESX1 [4]; 6.58 upbm affinity estimate (log intensity, higher = more binding, comparable within an allelic series) with HESX1 [5].

CCTAGCTC: the binding signal was 6.41 upbm affinity estimate (log intensity, higher = more binding, comparable within an allelic series) with HESX1 [1]; 6.56 upbm affinity estimate (log intensity, higher = more binding, comparable within an allelic series) with HESX1 [2]; 6.57 upbm affinity estimate (log intensity, higher = more binding, comparable within an allelic series) with HESX1 [3]; 6.46 upbm affinity estimate (log intensity, higher = more binding, comparable within an allelic series) with HESX1 [4]; 6.62 upbm affinity estimate (log intensity, higher = more binding, comparable within an allelic series) in the experiment with HESX1 [5].

GCCCCCCA: the binding signal with HESX1 [1] is 6.24 upbm affinity estimate (log intensity, higher = more binding, comparable within an allelic series); in the experiment with HESX1 [2], 6.28 upbm affinity estimate (log intensity, higher = more binding, comparable within an allelic series); with HESX1 [3] it was 6.41 upbm affinity estimate (log intensity, higher = more binding, comparable within an allelic series); with HESX1 [4] it was 6.34 upbm affinity estimate (log intensity, higher = more binding, comparable within an allelic series); in the experiment with HESX1 [5], 6.4 upbm affinity estimate (log intensity, higher = more binding, comparable within an allelic series).

For the sequence CCGAGCCG, the binding signal was 6.36 upbm affinity estimate (log intensity, higher = more binding, comparable within an allelic series) in the experiment with HESX1 [1]; 6.14 upbm affinity estimate (log intensity, higher = more binding, comparable within an allelic series) with HESX1 [2]; 6.19 upbm affinity estimate (log intensity, higher = more binding, comparable within an allelic series) with ALX1 [13]; 6.2 upbm affinity estimate (log intensity, higher = more binding, comparable within an allelic series) in the experiment with ALX1 [14]; 6.38 upbm affinity estimate (log intensity, higher = more binding, comparable within an allelic series) with HESX1 [3]; 7.56 upbm affinity estimate (log intensity, higher = more binding, comparable within an allelic series) in the experiment with ALX3. For the same sequence, the binding signal in the experiment with HESX1 [4] was 6.22 upbm affinity estimate (log intensity, higher = more binding, comparable within an allelic series); in the experiment with HESX1 [5] it was 6.62 upbm affinity estimate (log intensity, higher = more binding, comparable within an allelic series); in the experiment with ALX1 [15] it was 6.32 upbm affinity estimate (log intensity, higher = more binding, comparable within an allelic series).

The values above are taken from paper PMC11006913.
